Laboratory results reported in PubChem BioAssay (NCI).
Compounds without any hit were thinned out: in the full panel of roughly 83,000, 20% have a hit.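 Compound tested at a single concentration for 48 hours in 96-well plates; a percent growth value below 10 was scored as active.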 Active and inactive are the calls of the source.

Each compound was assayed on MDA-MB-468 breast (assay: NCI-60 one-dose screen, 48 h (100 = growth as untreated, 0 = no growth, -100 = all killed)). Settings: 10 µM unless noted.

| Structure (SMILES) | growth |
| --- | --- |
| COc1ccc(C(=O)c2c(N)nc3n2CCCC3)cc1OC | 97.7% (inactive) |
| C=C1C(=O)O[C@H]2[C@H]1CC/C(COC(=O)NCCCCNC(=O)OC/C1=C/CC[C@@]3(C)O[C@H]3[C@H]3OC(=O)C(=C)[C@@H]3CC1)=C\CC[C@@]1(C)O[C@@H]21 | -14.8% (active) |
| O=C(Nc1cc(Cl)cc(Cl)c1)Oc1c(Cl)c(Cl)c(Cl)c(Cl)c1Cl | 101% (inactive) |
| c1ccc([P+](c2ccccc2)(c2ccccc2)c2ccc3c4ccc([P+](c5ccccc5)(c5ccccc5)c5ccccc5)c5cccc(c6cccc2c63)c54)cc1 | -10.9% (active) |
| O=C1/C(=C/c2ccc(Br)cc2)COc2ccc(O)cc21 | 89% (inactive) |
| CCOC(=O)c1[nH]c(C)c(C(C)=O)c1C | 87.2% (inactive) |
| O=C(Cn1cc(CN2CCN(c3ccnc4cc(Cl)ccc34)CC2)nn1)Nc1cccc([N+](=O)[O-])c1 | 92.8% (inactive) |
| CC1(C)CN(c2cnc(C(=O)Nc3cc(F)cc4cccnc34)cn2)CCN1 | 17.8% (inactive) |
| N#Cc1ccccc1Cn1c2nc(=N)c3ccccc3c-2nc2ccccc21 | 24.3% (inactive) |
| COc1ccc(S(=O)(=O)N(C(C)=O)c2ccccc2/C=C/c2cc[n+]([O-])cc2)cc1 | 10.8% (inactive) |
| C=CCN1C=CC(=O)[C@H](O[Si](C)(C)C(C)(C)C)[C@@H]1/C=C/c1ccccc1 | -72.9% [100 µM] (active) |
| Cc1ccc2nc(C)c(-c3nnc(SCc4ccc(C#N)cc4)o3)n2c1 | 87.5% (inactive) |
| N#Cc1nn(-c2cc(=O)[nH]c3ccc(Br)cc23)c(N)c1C#N | 106% (inactive) |
